Only some compounds are listed: those with a hit (about 21% of all), similar ones and a draw of the others.
D3 ag – agonists of human D3 dopamine receptor. AID 652048. max activation, %. actives 0.58% (n = 410,000). D3R DiscoveRx beta-arrestin cells, luminescence, 90 min; in the data active = max activation above about 30%
Target sequence (P35462 whole entry, looked up): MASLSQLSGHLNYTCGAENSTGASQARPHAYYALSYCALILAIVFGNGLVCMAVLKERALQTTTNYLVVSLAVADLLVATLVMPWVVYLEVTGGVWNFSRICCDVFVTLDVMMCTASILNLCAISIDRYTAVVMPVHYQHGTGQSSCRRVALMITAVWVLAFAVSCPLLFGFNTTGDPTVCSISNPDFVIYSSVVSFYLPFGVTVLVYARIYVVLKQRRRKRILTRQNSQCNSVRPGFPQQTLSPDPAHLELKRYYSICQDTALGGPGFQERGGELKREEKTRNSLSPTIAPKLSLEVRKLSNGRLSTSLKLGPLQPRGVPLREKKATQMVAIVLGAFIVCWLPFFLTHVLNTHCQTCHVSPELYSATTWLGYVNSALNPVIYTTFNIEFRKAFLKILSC
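Cells at 1500/well, incubated overnight, then treated with pinned compounds (dopamine as control) for 90 min at 37 degrees C. DiscoveRx reagent added for 30 - 60 minutes at room temperature; luminescence read.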
TDP1 cell noCPT – qHTS for Inhibitors of human tyrosyl-DNA phosphodiesterase 1 (TDP1): qHTS in cells in absence of CPT | actives 15% (n = 420,000) | Potency, µM (titrated, usually from 46.2 µM), hits mostly inhibitors | DT40 Tdp1-/- hTDP1 cells, no CPT, ATP luminescence, 48 h | AID 686978, 2013; also: nearly all actives have a fitted effect of over 55% in size
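DT40 Tdp1-/-;hTDP1 cells, no CPT (DMSO vehicle only), 400 cells/well; compounds pin-transferred; ≥48 hr, 37 °C; CellTiter-Glo 30 min RT dark, luminescence read.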
ClpP mod – qHTS Assay for Activators of ClpP. AID 651965, 2013. purified B. subtilis ClpP, FRET peptide cleavage, 20 min. ATP-dependent Clp protease proteolytic subunit (Bacillus subtilis (strain 168)), P80244. Potency, µM (doses to about 57.5 µM). actives 1.9% (n = 340,000); active = well fitted falling curve with a large enough effect; inconclusive = small, poorly fitted or top-dose-only effect; inactive = no such curve, though single readings can be large or run the other way; also: the source files actives as falling curves though it sought activators and does not explain the sign; nearly all actives have a fitted effect of over 65% in size
Target sequence (P80244 whole entry, looked up): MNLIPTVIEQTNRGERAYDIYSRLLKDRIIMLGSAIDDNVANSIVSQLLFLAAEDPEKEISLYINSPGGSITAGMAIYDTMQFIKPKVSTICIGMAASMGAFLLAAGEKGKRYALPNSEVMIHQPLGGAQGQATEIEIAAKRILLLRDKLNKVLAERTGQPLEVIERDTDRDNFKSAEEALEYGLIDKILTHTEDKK
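FRET quenching reversal measured ClpP activation: 10 microg/mL B. subtilis ClpP at pH 8 with the FRET-FV decapeptide, read at 430 nm after 320 nm excitation. The 20-min minus 0-min signal was scaled between DMSO/no-enzyme wells and ADEP (5.8 microM final).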
IL1B secr inh – blocks inflammasome-driven IL-1 beta release. THP-1 LPS/ATP IL-1B secretion, AlphaLISA, 16 h; stronger effect = lower value. activity change, % at 57.5 µM. actives 4.7% (n = 360,000); in the data active = activity change below about -50%; inconclusive = mostly about -30% to -49%
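Secreted IL-1B measured by AlphaLISA bead assay after 16 h compound exposure of THP-1 cells; compounds (final up to 57.5 uM) added 1 h before LPS (250 ng/mL) and ATP (1.25 mM) stimulation; lower signal means less secretion.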
DT40 TDP1 CPT – DT40-hTDP1 cell growth loss with CPT; chicken DT40 Tdp1-/-;hTDP1 cells + 20 nM CPT, ATP luminescence, 48 h; Potency, µM (titrated, usually from 46.2 µM), actives largely listed as inhibitors; actives 12% (n = 420,000); AID 686979; also: nearly all actives have a fitted effect of over 55% in size
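Chicken DT40 Tdp1-/- cells stably complemented with human TDP1 were seeded at 400 cells/well in medium containing 20 nM camptothecin, exposed to pin-transferred compounds, and grown at 37 °C for at least 48 hr. Viability was read as ATP luminescence.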
D3 antag – blocks the human D3 dopamine receptor. D3R cells, DiscoveRx beta-arrestin luminescence, antagonist mode; stronger effect = lower value. AID 652054. actives 2.5% (n = 360,000). P35462. max response, negative = inhibition, %; in the data active = max response below about -50%; inconclusive = no clear call, values can overlap the other calls
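Cells plated overnight at 1500 cells/well, then exposed to library compounds with dopamine controls for 90 minutes at 37 degrees C. DiscoveRx reagent added for 30–60 minutes at room temperature; luminescence read, quantitative HTS format.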
Large screens that a line does not name were inactive. Unless noted, calls follow the shape of the dose curve; as a rule, active = well fitted inhibition curve with a large enough effect; inconclusive = small, poorly fitted or top-dose-only effect; inactive = flat fitted curve, though single readings scatter.

CC1OC(CCc2cccc(Cl)c2)Cc2[nH]c(=S)[nH]c(=O)c21 (stereo not given)	TDP1 cell noCPT 25.9µM, DT40 TDP1 CPT inconclusive, D3 antag inconclusive
COc1ccccc1CN1CCC2(CC1)CCN(C(=O)c1c(C)noc1C)CC2	none (no result: D3 ag, ClpP mod, IL1B secr inh, D3 antag)
Cc1cc(F)ccc1NC(=O)C1CCCN(S(=O)(=O)c2ccc3c(c2)CCCC(=O)N3)C1 (stereo not given)	none (no result: TDP1 cell noCPT, IL1B secr inh, DT40 TDP1 CPT, D3 antag)
NS(=O)(=O)c1ccc(CCNC/C=C/c2ccccc2)cc1	D3 antag -71
COc1ccc(C2CC(=O)c3ccccc3O2)cc1 (stereo not given)	TDP1 cell noCPT inconclusive, IL1B secr inh -60, DT40 TDP1 CPT inconclusive, D3 antag inconclusive
C=CCCC(=O)Nc1nc(C)c(-c2csc(Nc3ccc(Cl)cc3Cl)n2)s1	TDP1 cell noCPT 15µM, DT40 TDP1 CPT inconclusive
Cc1cc(C)c2nc(NNC(=O)c3ccc(S(=O)(=O)N4CCCC(C)C4)cc3)sc2c1 (stereo not given)	TDP1 cell noCPT 4.1µM, DT40 TDP1 CPT 2.9µM
Cc1sc2nc(SCC(=O)N3CCCC3)[nH]c(=O)c2c1C	TDP1 cell noCPT inconclusive, DT40 TDP1 CPT 26µM
COc1ccc2[nH]c(=O)cc(C(=O)O)c2c1	none (no result: ClpP mod)
Cc1ccc(S(=O)(=O)Nc2ccccc2N2CCOCC2)cc1	TDP1 cell noCPT inconclusive, DT40 TDP1 CPT 20.6µM
CCOc1ccc(NC(=O)CCc2c(C)nc3c(-c4ccccc4)c(C)nn3c2C)cc1	TDP1 cell noCPT inconclusive (no result: IL1B secr inh, D3 antag)
CC(C)(C)OC(=O)N1CCC(C(=O)NCC2CCCO2)CC1 (stereo not given)	none
COc1ccc(C(=O)Nc2ccc(-c3cc4ccccc4oc3=O)c(C)c2)cc1Br	TDP1 cell noCPT inconclusive, DT40 TDP1 CPT inconclusive (no result: IL1B secr inh, D3 antag)
CCN(CC)S(=O)(=O)c1cccc(N=Nc2sc(N)nc2C)c1	DT40 TDP1 CPT inconclusive
O=C(NCc1ccc(F)cc1)C(c1ccccc1)N(C(=O)c1csnn1)c1ccccc1 (stereo not given)	TDP1 cell noCPT inconclusive, DT40 TDP1 CPT inconclusive
COc1cc(C2C(=O)N(C3CCCCC3)CC(=O)N2C2CCCC2)ccc1OC(C)C (stereo not given)	none (no result: IL1B secr inh, D3 antag)
COc1cc(=O)n2c(c1C(=O)N(C)Cc1nonc1C)CCN(Cc1cc(C)ccc1C)CC2	none (no result: D3 ag, ClpP mod, IL1B secr inh, D3 antag)
O=C(C[N+]1(CC#Cc2ccccc2)CCOCC1)c1ccccc1	TDP1 cell noCPT 16µM, DT40 TDP1 CPT inconclusive
COc1ccc2c(COC(=O)CNS(=O)(=O)c3ccccc3)cc(=O)oc2c1	none
COc1ccc(OC)c(NC(=O)CCc2c(C)nc3c(-c4ccccc4)c(C)nn3c2C)c1	TDP1 cell noCPT 21µM, DT40 TDP1 CPT inconclusive (no result: IL1B secr inh, D3 antag)
Cc1ccc(S(=O)(=O)NCCS(=O)(=O)N2CCN(c3ccccc3)CC2)cc1	TDP1 cell noCPT inconclusive
CCC(CC)c1nn2c(=O)cc(COc3ccc(NC(=O)c4ccccc4Cl)cc3)nc2s1	TDP1 cell noCPT 2.3µM, DT40 TDP1 CPT inconclusive (no result: IL1B secr inh, D3 antag)
COc1ccc(-c2nc3scc(CCNS(=O)(=O)c4ccccc4F)n3n2)cc1	TDP1 cell noCPT inconclusive, DT40 TDP1 CPT inconclusive (no result: IL1B secr inh, D3 antag)
COC(=O)c1c(-c2cccs2)csc1NC(=O)c1ccc(OC)c(OC)c1	TDP1 cell noCPT 9.2µM, ClpP mod inconclusive, DT40 TDP1 CPT 12µM (no result: IL1B secr inh, D3 antag)
CC(C)NC(=O)C1CCN(Cc2cccc(Oc3ccccc3)c2)CC1	D3 antag inconclusive
Cc1ccc2c(c1)C(=O)C(=O)N2CC(=O)OC(C)C	TDP1 cell noCPT 5.8µM, DT40 TDP1 CPT 5.17µM, D3 antag inconclusive
CC(CCc1ccccc1)NC(=O)C1CCN(S(=O)(=O)c2cnc[nH]2)CC1 (stereo not given)	IL1B secr inh -55
Cc1ccccc1NC(=O)c1c(C)nc(SCC(=O)OCc2ccccc2)c(C#N)c1-c1ccc(F)cc1	TDP1 cell noCPT 15µM, ClpP mod inconclusive, DT40 TDP1 CPT inconclusive
O=[N+]([O-])c1cc(/C=N/N/C(=N/c2ccccn2)c2ccccn2)ccc1O	TDP1 cell noCPT 4.6µM, DT40 TDP1 CPT 3.3µM, D3 antag inconclusive (no result: ClpP mod)
COc1ccc2[nH]c(=O)c(CN(Cc3cccs3)C(=S)NCC3CCCO3)cc2c1 (stereo not given)	TDP1 cell noCPT 23µM, DT40 TDP1 CPT 23µM
Cc1ccc(S(=O)(=O)N(C)C)cc1NC(=O)c1cccnc1Oc1ccccc1	TDP1 cell noCPT inconclusive
CCOc1ccccc1CN1CCC(n2nccc2NC(=O)CCc2ccccc2)CC1	TDP1 cell noCPT inconclusive, DT40 TDP1 CPT inconclusive
CCOc1ccc2nc(SCC(=O)NCc3ccco3)sc2c1	TDP1 cell noCPT 23µM, DT40 TDP1 CPT inconclusive
COc1ccc(Cn2nnnc2C(C(C)C)N2CCN(c3ccccc3OC)CC2)cc1 (stereo not given)	TDP1 cell noCPT 23.1µM, DT40 TDP1 CPT 29.1µM
CC(C)c1ccc(C(C)NCCS(=O)(=O)c2ccc(Cl)cc2)cc1 (stereo not given)	TDP1 cell noCPT 12µM, IL1B secr inh -77, DT40 TDP1 CPT 21µM, D3 antag inconclusive
CN(C(=O)c1ccc(NC(=O)Cc2cccc(NC(=O)C3CCN(C(=O)C4CCCCC4)CC3)c2)cc1)C1CCCC1	none
COc1ccc(NC(=O)Cn2c(=O)n(Cc3nc(-c4ccccc4)no3)c(=O)c3ccccc32)cc1Cl	TDP1 cell noCPT inconclusive (no result: IL1B secr inh, D3 antag)
COCCNC(=O)[C@@]1(C)C=C[C@@H](Cc2ccccc2)N1C(=O)c1ccccc1	TDP1 cell noCPT inconclusive, DT40 TDP1 CPT inconclusive
O=C(C[N+]1(CC#Cc2ccccc2)CCCCC1)c1ccccc1	TDP1 cell noCPT 21µM, DT40 TDP1 CPT 16µM
CCOC(=O)C[N+](C)(C)CCOC1CC2CCC1(C)C2(C)C (stereo not given)	TDP1 cell noCPT 7.3µM, DT40 TDP1 CPT 16µM
Cc1c2ccccc2nc2c(F)c(NC(C)C)c(F)c(F)c12	TDP1 cell noCPT inconclusive, IL1B secr inh -53.3, DT40 TDP1 CPT inconclusive

Screening results (PubChem)
